Data taken from PubChem BioAssay AID1529 (NMMLSC, 2009).
The whole screen tested about 290,000 compounds, of which about 4,200 (1.4%) were called active. The sample holds actives, similar compounds and a random draw of the others, so the mix is not that of the screen. Unmarked numbers belong to inactive results.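 How the source made its calls: active means binding response more than 3 SD above or below the average of its plate-row segment, actives on both sides; inconclusive means wells at one plate position flagged as instrument error; inactive means the rest.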

The molecules below were run against Mitogen-activated protein kinase kinase kinase 3 (Homo sapiens) (UniProt Q99759) (assay: modulators of MEKK3-MEK5 PB1 binding, primary screen, biochemical, wildtype MEKK3, multiplex bead flow cytometry, Alexa488-MEK5 (AID 1529;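 further: Alexa488 bead fluorescence after subtracting the streptavidin-only scavenger bead signal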)). Settings: bead-based flow cytometry, Alexa488-MEK5 binding to MEKK3; at 10 µM; actives lie on both sides; 0 = blocked by unlabeled MEK5, 100 = vehicle.
Chain of Mitogen-activated protein kinase kinase kinase 3 (Homo sapiens) (Q99759 whole entry, looked up): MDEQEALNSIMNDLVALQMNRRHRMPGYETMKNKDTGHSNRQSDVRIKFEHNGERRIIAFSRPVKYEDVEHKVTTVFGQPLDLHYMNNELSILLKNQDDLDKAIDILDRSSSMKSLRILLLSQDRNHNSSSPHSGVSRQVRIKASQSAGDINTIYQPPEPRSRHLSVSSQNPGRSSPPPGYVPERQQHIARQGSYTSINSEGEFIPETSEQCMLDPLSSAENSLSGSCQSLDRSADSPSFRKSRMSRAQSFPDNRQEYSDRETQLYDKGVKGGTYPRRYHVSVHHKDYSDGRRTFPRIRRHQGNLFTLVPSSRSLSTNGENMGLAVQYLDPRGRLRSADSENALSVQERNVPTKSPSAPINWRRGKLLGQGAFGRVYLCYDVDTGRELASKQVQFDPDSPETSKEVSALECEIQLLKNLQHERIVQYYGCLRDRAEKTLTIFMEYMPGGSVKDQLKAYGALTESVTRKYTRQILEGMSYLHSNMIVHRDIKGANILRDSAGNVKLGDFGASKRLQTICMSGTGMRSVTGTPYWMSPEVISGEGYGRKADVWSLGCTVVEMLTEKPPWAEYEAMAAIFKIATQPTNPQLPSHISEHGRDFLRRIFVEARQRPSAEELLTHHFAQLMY
For `COc1ccc(-c2csc(Nc3ccc(O)cc3)n2)cc1`, the binding response (% of control) was 95%.
In the case of `COc1ccc(Cl)cc1NC(=O)CNc1ccccc1F`, the binding response (% of control) is reported as 104%.
Molecule `CCOC(=O)c1ccc(NC(=O)c2c(N)n(C)c(=O)[nH]c2=O)cc1` has a binding response (% of control) of 89%.
`O=C(NNc1c2ccccc2nc2ccccc12)c1cc2ccccc2cc1O` was tested, and the binding response (% of control) was 69% [inhibitor] (active).
`NS(=O)(=O)c1ccc2nc(NC(=O)C3=COCCO3)sc2c1` gave a binding response (% of control) of 100%.
`O=C(Nc1ccn(Cc2ccccc2)n1)c1cccc(F)c1` was tested, and the binding response (% of control) was 135% (active).
`CCOC(=O)CCc1c(C)c(C#N)c2[nH]c3ccccc3n2c1=O` showed a binding response (% of control) of 109%.
`Cc1cc(Cl)ccc1OCc1nc(-c2ccncc2)no1` was tested, and the binding response (% of control) was 73% [inhibitor] (active).
In the case of `CCCN(CCC)c1nc2c(C)cccn2c(=O)c1/C=C1/SC(=S)N(Cc2ccco2)C1=O`, the binding response (% of control) is reported as 32% [inhibitor] (active).
For `CCOC(=O)Cc1csc(NC(=O)CSc2ccc(Br)cc2)n1`, the binding response (% of control) was 107%.
`COc1cc(C2C(C(=O)Nc3ccc(F)cc3)=C(C)Nc3nc(CCCO)nn32)cc(OC)c1OC` (stereo not given) showed a binding response (% of control) of 104%.
In the case of `CCCn1nnnc1NCc1ccc(OC)cc1`, the binding response (% of control) is reported as 111%.
`Cc1cc(=O)oc2cc(OCC(=O)N3CCN(c4ccc(F)cc4)CC3)c(Cl)cc12` gave a binding response (% of control) of 101%.
With `C=CCn1c(=S)sc2c(=O)[nH]c(C)nc21` the binding response (% of control) was 131% (active).
With `CC(C)Oc1ccc(CCC(=O)NNC(=S)NCc2ccccc2)cc1` the binding response (% of control) was 95%.
`C#CCNC(=O)[C@H](Cc1ccc(C(=O)c2ccccc2)cc1)NC(=O)OC(C)(C)C` showed a binding response (% of control) of 101%.
Work on `NS(=O)(=O)c1ccc(NC(=O)COC(=O)c2ccco2)cc1` yielded a binding response (% of control) of 98%.
`CC(C)(C)NC(=O)Cn1cnc([N+](=O)[O-])n1` was tested, and the binding response (% of control) was 1% [inhibitor] (active).
Molecule `O=S(=O)(c1ccccc1)N1CN(Cc2ccc(F)cc2)c2nc3ccccc3nc21` has a binding response (% of control) of 85%.
Work on `COc1ccc(-c2[nH]ncc2CN(C)Cc2cccnc2)c(F)c1` yielded a binding response (% of control) of 108%.
`C=CCn1c(C2CC(=O)N(c3ccc(C)cc3)C2)nc2ccccc21` (stereo not given) gave a binding response (% of control) of 96%.
In the case of `CCOC(=O)N1CCN(CC(=O)n2c(C)c(C)c3ccccc32)CC1`, the binding response (% of control) is reported as 124% (active).
In the case of `COc1ccc(Cl)cc1NC(=O)CCS(=O)(=O)c1cc2c(cc1C)NC(=O)CO2`, the binding response (% of control) is reported as 104%.
In the case of `COc1ccc(S(=O)(=O)NC(C)C(=O)NCc2ccncc2)cc1Cl` (stereo not given), the binding response (% of control) is reported as 99%.
Molecule `CCN1C(=O)N[C@@H](CCc2ccccc2)C(C(=O)OC)=C1C` has a binding response (% of control) of 101%.
`O=C1CCN(CCCc2ccccc2)CCN1CCO` gave a binding response (% of control) of 101%.
For `C=CCSc1nnc(N2C(=O)C(O)=C(C(=O)c3ccco3)C2c2ccc(F)cc2)s1` (stereo not given), the binding response (% of control) was 101%.
`O=C(CCN1C(=O)[C@@H]2Cc3ccccc3CN2C1=O)NCCc1ccccc1` was tested, and the binding response (% of control) was 99%.
With `Cc1cc(C)cc(C(=O)NC(=S)Nc2ccc3[nH]c(=O)[nH]c3c2)c1` the binding response (% of control) was 105%.
In the case of `Cc1ccc(C(=O)N/C(=C/c2ccco2)C(=O)NCCc2c[nH]c3ccccc23)cc1C`, the binding response (% of control) is reported as 73% [inhibitor] (active).
Molecule `Cc1c(C)c(C)c2[nH]c(=S)[nH]c2c1C` has a binding response (% of control) of 101%.
Molecule `CC1=CC(=C(C#N)c2nc3ccccc3s2)C=C(C)N1c1ccc(F)cc1F` has a binding response (% of control) of 104%.
`Cc1cs/c(=N\N=C\c2ccc(O)cc2)n1Cc1ccco1` showed a binding response (% of control) of 100%.
`C[C@H]1CC[C@]2(O[C@@H](CCO)C[C@@H](O)[C@@H]2O)O1` was tested, and the binding response (% of control) was 96%.
`CC(C)(C)OC(=O)NNc1c2ccccc2nc2ccccc12` was tested, and the binding response (% of control) was 91%.
`Cc1ccc(CC2C(=O)N(c3ccc(F)cc3)C(=O)C2C)cc1` (stereo not given) gave a binding response (% of control) of 99%.
In the case of `O=C(NC1CCCC1)C(c1ccco1)N(C(=O)c1csnn1)c1ccccc1` (stereo not given), the binding response (% of control) is reported as 100%.
In the case of `O=C(CCCCCn1c(=S)[nH]c2ccsc2c1=O)NC1CCCCC1`, the binding response (% of control) is reported as 102%.
`Cc1ccc(C(=O)N2CCC(n3nccc3NC(=O)Nc3cccc(F)c3)CC2)cn1` gave a binding response (% of control) of 96%.
`Cc1cnc(NC(=O)CSc2nnc(C)s2)s1` was tested, and the binding response (% of control) was 100%.
In the case of `NC(=O)COC(=O)c1ccc2c(c1)C(=O)N(Cc1ccco1)C2=O`, the binding response (% of control) is reported as 99%.
For `Cc1nc2cc(S(=O)(=O)C(F)(F)F)ccc2s1`, the binding response (% of control) was 129% (active).
For `CCc1ccc(NC(=O)COC(=O)c2cccs2)cc1`, the binding response (% of control) was 101%.
In the case of `C=CCn1c(-c2sc(-c3ccccc3)nc2C)n[nH]c1=S`, the binding response (% of control) is reported as 99%.
Work on `CC(C)CNC(=O)C(=O)NCc1ccccc1` yielded a binding response (% of control) of 96%.
`COc1ccc(-c2[nH]ncc2CN(C)Cc2cc(C)[nH]n2)c(F)c1` was tested, and the binding response (% of control) was 102%.
Work on `COc1ccc2c(c1)CCNC2Cc1ccc(OC)c(O)c1` (stereo not given) yielded a binding response (% of control) of 98%.
With `COc1ccc(C(=O)NC(=S)N2CCCCC2c2cccnc2)cc1OC` (stereo not given) the binding response (% of control) was 98%.
Work on `O=C(Nc1ccc(C(=O)O)cc1)/C(=C/c1ccc([N+](=O)[O-])cc1)NC(=O)c1ccccc1` yielded a binding response (% of control) of 97%.
`c1ccc(-c2cnc(CN3CCN(c4ccccc4)CC3)o2)cc1` showed a binding response (% of control) of 101%.
